# Source: PubChem BioAssay (NCI)
# This is part of a sample that, as a whole, favours compounds with a hit. Of some 83,000 tested, about 20% had one in any assay.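 Assay: single dose, 48 h. Readout: percent growth (0 = no net growth; negative = cell death). Active: <10.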 Unmarked numbers belong to inactive results. Activity calls are given as the source filed them.
# How the values were obtained:
# Assay in all cases: NCI-60 one-dose screen, 48 h (100 = growth as untreated, 0 = no growth, -100 = all killed)
# Settings in all cases: 10 µM
# NCI-H23 lung = tested on: NCI-H23 lung
# NCI-H226 lung = tested on: NCI-H226 lung
# NCI-H322M lung = tested on: NCI-H322M lung
# HOP-62 NSCLC = tested on: HOP-62 NSCLC
# NCI-H460 lung = tested on: NCI-H460 lung
# HOP-92 NSCLC = tested on: HOP-92 NSCLC
# NCI-H522 lung = tested on: NCI-H522 lung
# A549/ATCC NSCLC = tested on: A549/ATCC NSCLC
# 786-0 renal = tested on: 786-0 renal
# COLO 205 colon = tested on: COLO 205 colon
# DU-145 prostate = tested on: DU-145 prostate
# K-562 leukemia = tested on: K-562 leukemia
# MALME-3M melanoma = tested on: MALME-3M melanoma
# MDA-MB-231 breast = tested on: MDA-MB-231 breast
# SF-268 CNS = tested on: SF-268 CNS
# SF-295 CNS = tested on: SF-295 CNS
# SF-539 CNS = tested on: SF-539 CNS
# UACC-257 melanoma = tested on: UACC-257 melanoma
# M14 melanoma = tested on: M14 melanoma
SMILES,growth (NCI-H23 lung),growth (NCI-H226 lung),growth (NCI-H322M lung),growth (HOP-62 NSCLC),growth (NCI-H460 lung),growth (HOP-92 NSCLC),growth (NCI-H522 lung),growth (A549/ATCC NSCLC),growth (786-0 renal),growth (COLO 205 colon),growth (DU-145 prostate),growth (K-562 leukemia),growth (MALME-3M melanoma),growth (MDA-MB-231 breast),growth (SF-268 CNS),growth (SF-295 CNS),growth (SF-539 CNS),growth (UACC-257 melanoma),growth (M14 melanoma)
O=C(Cc1ccc2c(c1)CN(C1CCC(=O)NC1=O)C2=O)NCCc1ccccc1 (stereo not given),72.8%,11.4%,22.5%,0.419% (active),110%,-14.1% (active),35.4%,20.3%,6.47% (active),0.214% (active),66.8%,20.2%,-59.7% (active),-32.2% (active),31.3%,17%,29.1%,92.2%,7.92% (active)
COc1ccc(C(=O)/C=C/c2cc(C(F)(F)F)cc(C(F)(F)F)c2)cc1S(N)(=O)=O,-86.1% (active),-69.7% (active),-73.8% (active),-44.7% (active),-24% (active),-37.9% (active),-67.7% (active),-11.7% (active),-69.2% (active),-66.1% (active),-41.4% (active),8.85% (active),-94.7% (active),-77.8% (active),6.18% (active),-86% (active),-98.4% (active),-55.5% (active),-75.8% (active)
Nc1nc(Nc2ccccc2)nn1Cc1c(Cl)cccc1Cl,34.1%,30.4%,51.8%,60.6%,24.8%,-17.4% (active),21.1%,43.1%,27.8%,33.2%,48%,12.8%,31.4%,24.1%,50%,46.6%,37.6%,69.7%,35.5%
CCCn1c(=O)c2[nH]c(-c3ccc(OCc4nc5ccc(F)cc5[nH]4)cc3)nc2n(CCC)c1=O,26.3%,-36.1% (active),23.8%,-19.4% (active),-50.8% (active),-27.5% (active),24.3%,36%,-87.2% (active),25.5%,34.2%,34.9%,-52.2% (active),-46.7% (active),46.5%,10.6%,-68.9% (active),31.9%,44.7%
CC(C)C1=C[C@@]23CC[C@@H]4[C@](C)(CCC[C@]4(C)C(=O)NCc4ccccc4)[C@H]2C[C@@H]1[C@H]1C(=O)OC(=O)[C@H]13,23%,76.1%,102%,57.2%,17.6%,64.7%,17%,33.7%,70.5%,79.6%,55.3%,21.5%,87%,77.1%,46.6%,17.8%,63.2%,82.1%,54.3%
CCOc1ccc(/C=N/NC(=O)Cn2nc(Cc3ccccc3)c3onc(C)c3c2=O)cc1,37.4%,-19.3% (active),50.5%,-39.3% (active),16.7%,-45.9% (active),11.4%,11.6%,-51.9% (active),29.2%,30.6%,75%,-11.8% (active),9.5% (active),-9.54% (active),10.8%,-47.2% (active),66.2%,57.6%
Cc1noc2c(Cc3ccccc3)nn(CC(=O)N/N=C/c3ccc(F)cc3)c(=O)c12,78.4%,29%,84.6%,14.7%,28.9%,-12.7% (active),85.8%,45.3%,-2.13% (active),72.5%,65.2%,96.7%,-1.4% (active),44.3%,62.6%,25.9%,66.9%,67.4%,66.1%
CC(=O)c1ccc(Nc2nc(SCCC(C)C)nc(-c3ccc(F)cc3)c2C#N)cc1,53.2%,5.36% (active),41.4%,41.1%,11.4%,3.49% (active),72.8%,18.8%,2.71% (active),77.2%,61.1%,63.9%,72.7%,24.8%,52.9%,11.5%,16.3%,106%,84.7%
Cc1ccc2nc(COc3ccc(C(=O)NNC(=S)NC(=O)c4ccccc4)cc3)[nH]c2c1,53.3%,60.7%,80.7%,45.4%,20.5%,80.6%,60.5%,53.9%,74.4%,84%,64.7%,21.8%,80.9%,71.5%,55.2%,25.3%,41.9%,83.4%,65.2%
CCCn1c(=O)c2[nH]c(-c3ccc(OCc4nc5ccc(C)cc5[nH]4)cc3)nc2n(CCC)c1=O,25.3%,-55% (active),40.3%,-17.3% (active),13%,-43.2% (active),36.7%,62.7%,-75.2% (active),91.3%,61.8%,28.3%,-69% (active),-50.7% (active),66.4%,12.6%,-84.2% (active),65.5%,59.7%
Cn1cc(/C=N/Nc2cccc(Cl)n2)c2ccccc21,69.2%,68.9%,89.9%,75.8%,63.8%,42.8%,74.3%,76%,63.7%,67.7%,72.5%,20.2%,70.7%,51.6%,56%,73.5%,64.6%,88.8%,55.4%
COc1ccc(CN2[C@H](C(=O)NCCCCCCC(=O)NO)Cc3c([nH]c4ccccc34)[C@H]2C2CC2)cc1,-17.5% (active),28.1%,9.54% (active),14%,6.41% (active),-24.5% (active),-44.6% (active),17.3%,17.4%,-94.8% (active),9.36% (active),7.5% (active),1.45% (active),-23% (active),14.5%,-58.8% (active),2.87% (active),9.9% (active),17.6%
OCCNc1oc(-c2ccccc2)nc1[P+](c1ccccc1)(c1ccccc1)c1ccccc1,8.3% (active),1.88% (active),55.3%,24.2%,5.2% (active),-22.6% (active),2.33% (active),45.8%,21.2%,-52.8% (active),16.6%,11.2%,-26.1% (active),-5.38% (active),5.6% (active),20.7%,16.7%,-9.09% (active),11%
Nc1nc(Nc2ccc(Cl)cc2)nn1Cc1cccc(Br)c1,31.7%,41.5%,44.7%,52.5%,17.9%,-9.09% (active),27.6%,45%,37.4%,24.7%,53.3%,20.5%,50.6%,42.6%,40.7%,44.7%,37.8%,58.2%,35.8%
CN1C/C(=C\c2ccc(O)cc2O)c2[o+]c3cc(O)ccc3cc2C1,56.6%,56.3%,88%,77.8%,35.8%,58.8%,-0.58% (active),99.5%,41.7%,58.3%,78.7%,34.9%,26.5%,14.2%,70%,92.5%,-8.51% (active),58.5%,55.2%
